Source: the supplement of paper PMC8728848
Many of the other results were omitted from the sample, so the strongest signals are more common in it than they were.

How the values were obtained:
Experiment in all cases: glycan array binding signal (z-score within array); higher = stronger binding
[1] = test system: Neu5Gc(a2-3)Gal(b1-4)Glc; conditions: glycan notation: IUPAC condensed, linker removed
Outline: (§1)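 Arrays were curated from the Consortium for Functional Glycomics database, 3228 in total, and kept only where the protein sequence was available. Binding is expressed as a within-array Z-score. This score was averaged across arrays of the same protein sequence at different concentrations or buffers and across linkers, and negative values can be read as non-binding.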

[2] = test system: Neu5Gc(a2-8)Neu5Gc(a2-3)Gal(b1-4)GlcNAc; conditions: glycan notation: IUPAC condensed, linker removed; mutation: R125K
Outline: as §1

[3] = test system: Neu5Gc(a2-3)Gal(b1-4)[Fuc(a1-3)]GlcNAc; conditions: glycan notation: IUPAC condensed, linker removed
Outline: as §1

[4] = test system: Neu5Gc(a2-6)GalNAc; conditions: glycan notation: IUPAC condensed, linker removed
Outline: as §1

[5] = test system: Neu5Gc(b2-6)Gal(b1-4)GlcNAc; conditions: glycan notation: IUPAC condensed, linker removed
Outline: as §1

Chain of C3b (Homo sapiens), P01024 (P01024 23-667): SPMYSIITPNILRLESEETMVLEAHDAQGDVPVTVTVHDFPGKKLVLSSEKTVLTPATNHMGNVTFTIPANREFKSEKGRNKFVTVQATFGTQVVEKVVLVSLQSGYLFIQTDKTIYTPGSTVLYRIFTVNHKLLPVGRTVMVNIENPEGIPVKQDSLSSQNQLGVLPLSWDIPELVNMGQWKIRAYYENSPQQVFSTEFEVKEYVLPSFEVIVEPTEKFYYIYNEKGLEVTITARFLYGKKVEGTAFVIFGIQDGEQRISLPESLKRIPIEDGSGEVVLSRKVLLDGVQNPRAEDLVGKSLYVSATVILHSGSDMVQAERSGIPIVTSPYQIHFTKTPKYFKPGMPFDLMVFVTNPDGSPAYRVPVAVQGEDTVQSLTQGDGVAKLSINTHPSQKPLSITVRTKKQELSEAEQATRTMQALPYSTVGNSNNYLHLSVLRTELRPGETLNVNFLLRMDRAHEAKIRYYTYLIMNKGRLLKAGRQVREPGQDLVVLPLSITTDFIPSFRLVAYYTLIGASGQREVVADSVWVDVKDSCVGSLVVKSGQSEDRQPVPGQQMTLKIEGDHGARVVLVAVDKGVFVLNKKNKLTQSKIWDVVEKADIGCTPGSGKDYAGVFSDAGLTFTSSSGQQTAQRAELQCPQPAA
Chain of 6RG (Lolium perenne) (chain, as listed by the source): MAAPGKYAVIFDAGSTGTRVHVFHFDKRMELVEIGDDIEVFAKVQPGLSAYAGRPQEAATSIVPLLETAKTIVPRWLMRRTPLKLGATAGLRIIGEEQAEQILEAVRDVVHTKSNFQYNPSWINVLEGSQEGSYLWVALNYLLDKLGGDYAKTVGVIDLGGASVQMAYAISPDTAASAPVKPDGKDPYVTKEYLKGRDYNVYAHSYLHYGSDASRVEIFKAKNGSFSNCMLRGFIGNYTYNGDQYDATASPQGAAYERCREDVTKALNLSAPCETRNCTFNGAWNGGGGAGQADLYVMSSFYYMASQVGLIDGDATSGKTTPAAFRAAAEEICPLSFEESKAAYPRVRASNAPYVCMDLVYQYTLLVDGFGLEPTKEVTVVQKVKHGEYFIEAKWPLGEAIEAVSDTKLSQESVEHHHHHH
Chain of PILRb (Mus musculus), Q2YSF2 (Q2YSF2 entry or part of it): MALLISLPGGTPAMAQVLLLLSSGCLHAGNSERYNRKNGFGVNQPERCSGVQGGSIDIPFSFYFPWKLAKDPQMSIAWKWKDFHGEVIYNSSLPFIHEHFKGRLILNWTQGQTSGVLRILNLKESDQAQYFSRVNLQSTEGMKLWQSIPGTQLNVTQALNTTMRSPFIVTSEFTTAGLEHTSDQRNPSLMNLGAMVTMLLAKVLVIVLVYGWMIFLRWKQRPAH
Chain of Aggrecan (Rattus norvegicus), NP_071526 (chain, as listed by the source): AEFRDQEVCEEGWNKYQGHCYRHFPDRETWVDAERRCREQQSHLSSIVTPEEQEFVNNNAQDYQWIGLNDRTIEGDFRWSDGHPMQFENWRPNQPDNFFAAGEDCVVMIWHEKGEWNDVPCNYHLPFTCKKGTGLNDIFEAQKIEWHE
Chain of SRLC (Mus musculus), Q8VIF6 (Q8VIF6 other isoform, or with tags, fused parts or gaps): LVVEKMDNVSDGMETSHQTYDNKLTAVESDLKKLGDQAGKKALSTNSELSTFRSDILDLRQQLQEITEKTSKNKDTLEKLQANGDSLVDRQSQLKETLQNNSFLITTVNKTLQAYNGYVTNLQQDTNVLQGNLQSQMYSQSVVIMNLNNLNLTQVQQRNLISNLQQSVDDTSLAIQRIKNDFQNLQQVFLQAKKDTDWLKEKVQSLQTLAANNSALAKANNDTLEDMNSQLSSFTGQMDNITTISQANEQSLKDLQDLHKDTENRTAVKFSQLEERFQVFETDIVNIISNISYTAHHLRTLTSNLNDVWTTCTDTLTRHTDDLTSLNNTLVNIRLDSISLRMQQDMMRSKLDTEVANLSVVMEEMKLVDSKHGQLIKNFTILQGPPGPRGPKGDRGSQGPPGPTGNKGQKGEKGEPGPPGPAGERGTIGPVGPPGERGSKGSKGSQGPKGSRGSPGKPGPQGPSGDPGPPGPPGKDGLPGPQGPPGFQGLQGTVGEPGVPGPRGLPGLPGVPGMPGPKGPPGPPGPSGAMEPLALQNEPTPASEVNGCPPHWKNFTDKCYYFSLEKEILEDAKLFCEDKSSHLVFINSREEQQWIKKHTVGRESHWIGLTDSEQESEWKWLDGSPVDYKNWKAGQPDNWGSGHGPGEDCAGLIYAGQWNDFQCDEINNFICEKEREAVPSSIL

Siglec-8 (Homo sapiens), Q9NYZ4
glycan array binding signal (z-score) [1]: -0.088 | glycan array binding signal (z-score) [2]: -0.526

SRLC (Mus musculus), Q8VIF6
glycan array binding signal (z-score) [1]: -0.188

Aggrecan (Rattus norvegicus), NP_071526
glycan array binding signal (z-score) [3]: -0.152

6RG (Lolium perenne)
glycan array binding signal (z-score) [4]: -0.128

C3b (Homo sapiens), P01024
glycan array binding signal (z-score) [4]: -0.982

PILRb (Mus musculus), Q2YSF2
glycan array binding signal (z-score) [5]: -0.093
